# Data published in PubChem BioAssay (EPA / NIEHS).
# Results filed as inconclusive are left out. The source made the active and inactive calls. How the source made its calls: active means hit-call score of the fitted dose curve at least 0.9, where 1 is the maximum; inconclusive means response in the unintended direction; inactive means score below 0.9.
# Read-out: Broad substrate specificity ATP-binding cassette transporter ABCG2 (Homo sapiens) (UniProt Q9UNQ0)
# Test: CLD_ABCG2_6hr: CellzDirect (CLD) Gene Expression Assay for ABC Transporter (ABCG2) at 6 hours (AID 2283660)
# Description: CLD_6hr is a cell-based, multiplexed-readout assay that uses hepatocyte, a human liver primary cell, with measurements taken at 6 hours after chemical dosing in a 96-well plate.CLD_ABCG2_6hr is one of 16 assay component(s) measured or calculated from the CLD_6hr assay. It is designed to make measurements of mRNA induction, a form of inducible reporter, as detected with chemiluminescence signals by Quantitative Nuclease Protection Assay (qNPA) technology.Data from the assay component CLD_ABCG2_6hr was analyzed at the endpoint, CLD_ABCG2_6hr, in the positive analysis fitting direction relative to DMSO as the negative control and baseline of activity. Using a type of inducible reporter, gain-of-signal activity can be used to understand changes in the reporter gene as they relate to the gene ABCG2. Furthermore, this assay endpoint can be referred to as a primary readout. To generalize the intended target to other relatable targets, this assay endpoint is annotated to the transporter intended target family, where subfamily is ABC transporter.
# Human hepatocyte cultures were treated daily for two consecutive days with fresh dosing solutions containing appropriate concentrations of the 320 ToxCast chemicals (chemical identities were blinded to CellzDirect and other ToxCast collaborators), vehicle control (0.2% DMSO), and positive control inducers as summarized in Table 1. Due to the large number of treatment groups and chemicals examined, the ToxCast chemicals were divided into two groups (spanning two independent cultures of hepatocytes from separate donor preparations (Hu778: ToxCast plates 1 and 2; Hu776: ToxCast plates 3 and 4). Each preparation of human hepatocyte cultures was treated with respective vehicle control, medium only control, set of six positive controls/reference chemicals for the five hepatic receptor pathways, and a subset of eight of the ToxCast chemicals (indoxacarb, pyrithiobac-sodium, norflurazon, cyhalofop-butyl, methomyl, thiram, acetochlor, and propiconazole). These replicate data, coupled with internal replicates designed within the blinded ToxCast chemical library, provided additional data to evaluate interindividual differences between hepatocyte preparations and their potential impact on chemical profiles.Cell morphology and integrity were evaluated using phase-contrast microscopy as an indicator of hepatocyte cell health (Tyson & Green, 1987). Cultures for each treatment group (i.e., media, vehicle [0.2% DMSO], positive control inducers [multiple concentrations], and the ToxCast chemicals [multiple concentrations]) were observed and cell morphology was assessed relative to vehicle control cultures at each harvest time point (0, 6, 24, or 48 h). […] Images were evaluated at the conclusion of the study to assess changes in cell integrity and account for the effects of chemical exposure on uncharacteristic changes in concentration-dependent gene expression profiles. The results from these determinations of apparent cytotoxicity were annotated (yes/no) alongside the corresponding qNPA data for reference.At the conclusion of each treatment period, hepatocyte cultures (96-well) were washed with 1 volume of HBSS, lysed by addition of 25 ul ArrayPlate lysis buffer (HTG, Tucson, AZ), and 70 ul/well of Denaturation Oil, denatured by incubation at 95C for 10 min, and frozen at approximately -70C until analysis by nuclease protection assay (qNPA) (Roberts et al., 2007). For qNPA analysis, cell lysates were thawed at 50C for approximately 30 min, qNPA probes were added, and samples were incubated at 95C for 10 min to begin the detection process by denaturing the target RNA, dissociating the duplexes and secondary structure hybridization. At the conclusion of the hybridization period, S1 nuclease reagent was added to each sample to digest all nonprotected nucleotides at 50C for 60-90 min. […]
# Chain of Broad substrate specificity ATP-binding cassette transporter ABCG2 (Homo sapiens) (Q9UNQ0 whole entry, looked up): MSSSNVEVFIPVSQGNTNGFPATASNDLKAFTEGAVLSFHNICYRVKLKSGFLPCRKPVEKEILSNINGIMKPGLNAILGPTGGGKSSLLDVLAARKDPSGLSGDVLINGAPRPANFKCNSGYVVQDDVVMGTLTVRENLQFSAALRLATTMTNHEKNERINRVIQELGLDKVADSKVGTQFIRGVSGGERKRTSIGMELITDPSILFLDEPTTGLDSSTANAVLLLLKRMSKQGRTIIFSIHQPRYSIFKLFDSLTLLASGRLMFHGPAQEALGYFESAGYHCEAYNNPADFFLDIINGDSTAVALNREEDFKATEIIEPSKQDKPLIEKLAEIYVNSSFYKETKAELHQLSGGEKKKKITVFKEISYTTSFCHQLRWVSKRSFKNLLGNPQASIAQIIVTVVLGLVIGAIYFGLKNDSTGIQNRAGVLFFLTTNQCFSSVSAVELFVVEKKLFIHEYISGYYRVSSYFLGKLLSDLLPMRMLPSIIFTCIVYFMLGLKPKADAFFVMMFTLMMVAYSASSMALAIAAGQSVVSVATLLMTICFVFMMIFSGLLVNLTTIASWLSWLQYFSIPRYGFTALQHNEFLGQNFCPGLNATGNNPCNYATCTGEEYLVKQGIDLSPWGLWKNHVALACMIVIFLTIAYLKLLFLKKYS
row,Structure (SMILES),outcome
1,C#CCOC(=O)[C@@H](C)Oc1ccc(Oc2ncc(Cl)cc2F)cc1,inactive
2,O=C(O)C1(C(=O)Nc2ccc(Cl)cc2Cl)CC1,inactive
3,CCCCC(CC)COC(=O)c1ccccc1C(=O)O (centres undefined),inactive
4,OB(O)O,inactive
5,N#CSCSc1nc2ccccc2s1,inactive
6,c1ccc(Nc2ccccc2)cc1,inactive
7,CC(C)(c1ccc(O)cc1)c1ccc(O)cc1,inactive
8,CCCCCOC(=O)COc1cc(N2C(=O)C3=C(CCCC3)C2=O)c(F)cc1Cl,inactive
9,CCN(CC)C(=O)c1cccc(C)c1,inactive
10,COC(=O)c1ccc(I)cc1S(=O)(=O)NC(=O)Nc1nc(C)nc(OC)n1,inactive
11,CCCCOCCOCCOCc1cc2c(cc1CCC)OCO2,inactive
12,CCNc1nc(N)nc(Cl)n1,inactive
13,S=C(S)NCCNC(=S)S.[Mn+2].[S-]C([S-])=NCCN=C([S-])[S-].[Zn+2],inactive
14,CCC(O)=C1C(=O)CC(C(=O)O)CC1=O (centres undefined),inactive
15,CCOC(=O)[C@H](C)Oc1ccc(Oc2nc3ccc(Cl)cc3o2)cc1,inactive
16,COC(=O)CSc1cc(N=c2sc(=O)n3n2CCCC3)c(F)cc1Cl,inactive
17,CCCN(CCC)C(=O)SCC,inactive

row,Structure (SMILES),outcome
1,CCCCOC(=O)[C@@H](C)Oc1ccc(Oc2ccc(C(F)(F)F)cn2)cc1,inactive
2,CCCCC(CC)CN1C(=O)C2C3C=CC(C3)C2C1=O (centres undefined),inactive
3,CCCOC(=O)c1ccc(C(=O)OCCC)nc1,inactive
4,CCOC(=O)C(C)Oc1ccc(Oc2cnc3cc(Cl)ccc3n2)cc1 (centres undefined),inactive
5,O=C(Nc1ccc([N+](=O)[O-])cc1Cl)c1cc(Cl)ccc1O,inactive
6,CC(C)(C)[C@@H](O)[C@@H](Cc1ccc(Cl)cc1)n1cncn1,inactive
7,COCCO,inactive
8,CCCCCCC(C)OC(=O)COc1nc(F)c(Cl)c(N)c1Cl (centres undefined),inactive
9,COC(=O)c1ccccc1C(=O)O,inactive
10,CCC(C)OC(=O)N1CCCCC1CCO (centres undefined),inactive
11,CC1(C)C(C=C(Cl)Cl)C1C(=O)OCc1cccc(Oc2ccccc2)c1 (centres undefined),inactive
12,CCCOC(=O)NCCCN(C)C,inactive
13,CCSC(=O)N(CC(C)C)CC(C)C,inactive
14,COC(=O)c1cccc(C)c1S(=O)(=O)NC(=O)Nc1nc(OCC(F)(F)F)nc(N(C)C)n1,inactive
15,COC(=O)c1c(Cl)nn(C)c1S(=O)(=O)NC(=O)Nc1nc(OC)cc(OC)n1,inactive
16,Cc1nn(C)c(Oc2ccccc2)c1C=NOCc1ccc(C(=O)OC(C)(C)C)cc1,inactive
17,C=CCOC(Cn1ccnc1)c1ccc(Cl)cc1Cl (centres undefined),inactive
